Compound activity as filed in PubChem.
This is a sample that favours compounds with a hit; in the whole collection about 21% have one here.
NS1 function inh – influenza NS1 inhibition; Potency, µM (titrated, usually from 46.1 µM), inactives show at the highest dose activity, positive = more growth; 270,000 tested, 0.4% active; AID 2326; calls by dose curve; note: potency is the fitted concentration of half-maximal effect; actives are rising curves; nearly all actives have a fitted effect of over 50% in size
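Compounds were scored for reversing the slow growth caused by influenza A NS1 in S. cerevisiae, measured by optical density at 600 nm. Assay medium contained 2% galactose at pH 6.0; NS1-free yeast of the same strain were the positive control.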
FBPA Giardia inh – inhibitors of Giardia lamblia fructose-1,6-bisphosphate aldolase; 290,000 tested, 0.71% active; Potency, µM (highest dose often 59.6 µM), for inactives: at the top dose activity, negative = inhibition, hits mostly inhibitors; purified Giardia FBPA; A8B2U2; note: potency is the fitted concentration of half-maximal effect; % is set by controls: 0 for no effect and ±100 for the full control effect; nearly all actives have a fitted effect of over 55% in size
Target sequence (A8B2U2 whole entry, looked up): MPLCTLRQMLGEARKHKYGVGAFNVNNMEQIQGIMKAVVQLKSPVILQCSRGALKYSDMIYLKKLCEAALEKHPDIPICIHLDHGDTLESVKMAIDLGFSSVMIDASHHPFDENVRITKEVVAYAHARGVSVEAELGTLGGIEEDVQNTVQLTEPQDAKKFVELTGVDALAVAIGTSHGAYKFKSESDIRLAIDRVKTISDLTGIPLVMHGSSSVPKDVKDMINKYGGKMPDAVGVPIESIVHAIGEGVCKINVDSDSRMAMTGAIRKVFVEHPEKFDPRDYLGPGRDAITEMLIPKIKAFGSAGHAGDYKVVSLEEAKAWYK
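40 nM FBPA preincubated 10 min at RT with compound (up to 57.5 uM final), then substrate plus GAPDH/TPI/NAD/arsenate coupling and diaphorase/resazurin added. Fluorescence read after 20 min at RT, 525/598 nm.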
Cycloheximide cs – counter-screen hit for Shiga toxin inhibitors, cycloheximide | 300,000 tested, 12% active | AID 2314 | cell reporter, cycloheximide protein synthesis inhibition counterscreen | max response, %; in the data active = max response mostly above about 13%, no sharp cut-off; inactive = mostly below about 14%; note: read at 38.3 µM for the half of the compounds with a filed dose; 0% is about no effect
Pf growth 96h – P. falciparum growth inhibition at 96 hour, primary screen for plastid delayed-death inhibitors | P. falciparum luciferase reporter growth, 96 h | Potency, µM (top dose mostly 28.7 µM), inactives show at the top dose activity change, negative = inhibition, hits mostly inhibitors | 320,000 tested, 6.9% active | AID 504834; note: potency is the fitted concentration of half-maximal effect; % is set by controls: 0 for no effect and ±100 for the full control effect
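Readout is luminescence from an integrated firefly luciferase in P. falciparum. Red cells, 2% hematocrit and 0.05% parasitemia final, were cultured with compound through two parasite generations (96 hours) at 37 C, 5% CO2.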
Shiga toxin inh – blocks Shiga toxin action in Vero cells; inhibition, % at 38.7 µM; Vero cells, Shiga toxin protein synthesis inhibition reporter; 290,000 tested, 9.2% active; AID 2315; in the data active = inhibition mostly above about 28%, no sharp cut-off; inactive = mostly below about 43%; note: 0% is about no effect
Pf growth 48h – inhibits P. falciparum growth in the first generation, 48 h; 310,000 tested, 5.9% active; P. falciparum luciferase growth in erythrocytes, 48 h; Potency, µM (highest dose often 28.7 µM), without a hit: at the top dose activity change, negative = inhibition, usual class: inhibitors; note: potency is the fitted concentration of half-maximal effect; % is set by controls: 0 for no effect and ±100 for the full control effect
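Luciferase-expressing parasites in RBCs, 2% Hct / 0.1% parasitemia final; RPMI 1640 + 0.5% Albumax; 37 C, 5% CO2, one generation; luminescence read-out, lower signal = inhibition.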
* = called active by the depositor; i = inactive; ? = inconclusive; . = no result given; [ ] = remark or other dose. Unless noted, calls come from the whole dose curve; as a rule, active = well fitted curve in the direction sought with a large enough effect; inconclusive = small, poorly fitted or top-dose-only effect, or another doubt; inactive = no such curve, though single readings can be large; an effect the other way counts as inactive or inconclusive.

SMILES	NS1 function inh	FBPA Giardia inh	Cycloheximide cs	Pf growth 96h	Shiga toxin inh	Pf growth 48h
CCOc1ccc(NC(=O)Cc2ccccc2)cc1	-9%	2%	93*	0%	104*	155%
CN(CC(=O)Nc1cccc(F)c1)C(=O)CSc1nc2ccccc2s1	.	.	.	19%	.	-1%
CCOc1cc(OCC)nc(S(C)(=O)=O)n1	-3%	7%	-3	?	-1	?
O=C1C2=CC[C@H]3C(=O)N(C4CCCCC4)C(=O)[C@@H]3[C@@H]2[C@H](O)[C@@H]2O[C@H]12	.	-1%[12.9 µM]	.	.	.	.
CCCCCC1=CCC/C1=N\NC(=O)c1ccc2c(c1)OCO2	.	-2%	19*	?	27	?
O=C(Cc1cccc2ccccc12)NCCOc1ccccc1F	-8%	-26%	-1	34%	-4	-8%
COCCn1c(-c2ccc(Cl)cc2)nc2c(c(=O)c3ccccc3n2C)c1=O	4%	2%	-3	8.3µM*	-81	?
Cc1ccc(N(C)S(=O)(=O)c2cccc(C(=O)Nc3nc4ccccc4[nH]3)c2)cc1	?	-2%	36*	?	39*	12µM*
O=C(c1cc(F)c(F)cc1Cl)N1CCCc2ccccc21	-14%	-5%	-1	?	-6	15%
COc1cccc(CNc2ccc(N3CCCCC3)cc2)c1OC	?	?	30*	-18%	34*	0.52µM*
CC(C)(C)c1cc(C(=S)N2CCCC2)cc(C(C)(C)C)c1O	-39%	-2%	-2	4.1µM*	-3	?
COC(=O)[C@@]1(Cc2ccc(OC)cc2)[C@H]2c3cc(C(=O)N4CCCC4)n(Cc4ccsc4Br)c3C[C@H]2CN1C(=O)c1ccccc1	.	-1%	.	.	.	.
Cc1nn(CC(=O)NNC(=O)c2cccc(Br)c2)c(C)c1[N+](=O)[O-]	4%	-5%	-1	12%	8	-4%
Cc1ccccc1OCCNC(=O)c1ccco1	-13%	10%	36*	13%	97*	-24%
Cc1ccccc1-n1c(O)c(C=Nc2ccc3c(c2)OCO3)c(=O)[nH]c1=O	-16%	-11%	-2	40%	-10	.
O=C(CN1CC(=O)Oc2ccccc21)OCC(=O)c1cccc(Br)c1	-90%	?	18*	?	55	?
COCCn1c(SCC(=O)Nc2cccc(OC)c2)nnc1-c1ccccc1	6%	-2%	-3	2.3µM*	-7	-2%
C=C(C)c1cccc(C(C)(C)NC(=O)Nc2nncs2)c1	0%	-10%	-2	2%	-6	-11%
CCOC(=O)CCN1C(=O)[C@H]2[C@H]3[C@H](O)[C@H](O)C/C(=N/O[C@@H]4O[C@@H](COC(C)=O)[C@@H](OC(C)=O)[C@@H](OC(C)=O)[C@H]4OC(C)=O)[C@H]3CC[C@@H]2C1=O	.	-1%[12.9 µM]	.	.	.	.
O=C(CCc1ccccc1)NCCC1=CCCCC1	11%	5%	40*	?	99*	54%
CN(C)c1ccc(C(=O)OCC(=O)NCCC2=CCCCC2)cc1	.	0%	1	4%	10	-12%
CCOC(=O)CNC(=O)O[C@@H]1Cc2cc(OC)ccc2O[C@H]1c1cccc(OC)c1	.	2%	.	.	.	.
CC(O)C1CCC2C3CCC4CC(O)CCC4(C)C3CCC12C (stereo unspecified)	.	.	.	?	.	-14%
COc1ccccc1CCn1c(=O)c(CCc2ccccc2)nc2cncnc21	.	2%	.	.	.	.
Fc1ccc(-c2csc(NC3=NCCC3)n2)cc1	.	-1%	21*	36%	109*	19%
SMILES	NS1 function inh	FBPA Giardia inh	Cycloheximide cs	Pf growth 96h	Shiga toxin inh	Pf growth 48h
COc1cc(/C=N/Nc2ccc([N+](=O)[O-])cn2)cc(OC)c1O	0%	-13%	25*	-3%	17	6%
CCOc1cccc2c1OC(c1cc(OC)c(OC)c(OC)c1)N1N=C(c3ccc(C)o3)CC21 (stereo unspecified)	-7%	-17%	39*	-47%	21	-42%
Cc1cc(NS(=O)(=O)c2ccc(NC(=O)c3ccccc3C)cc2)no1	2%	-2%	-2	31%	3	0%
Cc1ccc(NC(=O)Nc2ncccc2C)cc1	-30%	-8%	63*	43%	106*	195%
N#Cc1nc(-c2cccs2)oc1NCc1ccccc1Cl	18%	16%	18*	.	86*	-14%
O=C(c1ccccc1)c1ccc2nc(N3CCN(C(=O)c4ccco4)CC3)c3nncn3c2c1	-32%	1%	-3	3.3µM*	78	.
CCN1/C(=C\C=C\C2=[N+](CC)c3ccccc3C2(C)C)C(C)(C)c2ccccc21	-41%	21%	-6	0.15µM*	-25	.
CCOC(=O)c1c(CSc2ccccc2)n(C)c2ccc(O)c(CN3CCN(C)CC3)c12	?	-8%	0	?	8	?
Cc1ccc(NC(=O)Cn2cccc2)cc1C	-5%	0%	15*	0%	33	0%
COc1ccc(Br)cc1/C=N/NC(=O)c1ccc(OC)c(OC)c1	-14%	-8%	-2	-4%	-4	4.1µM*
O=C(CNC(=O)c1ccc(Cl)cc1Cl)OCC(=O)c1ccc2c(c1)OCCO2	-47%	4%	31*	39%	73*	.
Cc1ccc(C(c2sc3ncnn3c2O)N2CCC(C)CC2)cc1 (stereo unspecified)	?	-1%	2	5.9µM*	1	?
CCn1nc(C(=O)Nc2ccc3nc(C)sc3c2)c2ccccc2c1=O	.	2%	19*	8%	30	8%
O=C(CN1C(=O)C(=O)N(C2CCCC2)C1=O)Nc1ccc(Cl)cc1C(F)(F)F	.	.	.	9%	.	-19%
COc1ccc(S(=O)(=O)Nc2cccc(F)c2C)cc1C(=O)N1CCOCC1	.	-3%	7	?	30	17%
COC(=O)CSc1ccc(S(=O)(=O)N2CCOCC2)cc1[N+](=O)[O-]	-6%	1%	-1	10µM*	-12	20%
Cc1ccc(Sc2c([N+](=O)[O-])c(=O)n(C)c3ccccc23)cc1	0%	-5%	10*	188%	11	?
COc1ccc(CNS(=O)(=O)c2ccc(F)c(C(=O)Nc3ccc(OC)cc3)c2)cc1	.	2%	-1	?	-3	-4%
Cc1ccc(C(=O)c2ncc[nH]2)cc1	.	.	.	68%	.	98%
Cc1ccc(NC(=O)CCSc2nnc(C)s2)cc1	3%	-4%	8	-1%	21	15%
